# The panel holds about 79,000 compounds, 15% with a hit somewhere; the sample as a whole holds those more often. A number with no mark means an inactive call. Activity calls are given as the source filed them. No stated cut-off is given here; in the data, active means growth inhibition above about 70%; inactive means the rest.
# Columns and labels:
# [1] = NCI Yeast Anticancer Drug Screen. Data for the rad50 strain (AID 155);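 further: 0% = growth of vehicle-only cultures of the same strain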; settings: S. cerevisiae rad50 strain growth inhibition, stronger effect = higher value
# How it was run: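 Genetically altered yeast (DNA repair pathway); compound treatment; growth inhibition vs vehicle ctrl.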
# [2] = NCI Yeast Anticancer Drug Screen. Data for the mec2-1 strain (AID 157); settings: S. cerevisiae mec2-1 strain, stronger effect = higher value
# How it was run: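 Readout is yeast growth inhibition, normalised to vehicle-treated controls, in the mec2-1 strain exposed to compound.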
# [3] = NCI Yeast Anticancer Drug Screen. Data for the sgs1 mgt1 strain (AID 161);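 further: 0% = growth of cultures given vehicle only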; settings: S. cerevisiae sgs1 mgt1 strain, stronger effect = higher value
# How it was run: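 Yeast cells carrying a defined DNA-repair defect were exposed to test compounds. Growth inhibition was measured relative to vehicle-treated controls.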
# [4] = NCI Yeast Anticancer Drug Screen. Data for the cln2 rad14 strain (AID 165);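 further: 0% = growth equal to vehicle treated cultures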; settings: S. cerevisiae cln2 rad14 strain, stronger effect = higher value
# How it was run: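 Relative to vehicle controls, growth inhibition of compound-treated cln2 rad14 yeast was recorded.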
# [5] = NCI Yeast Anticancer Drug Screen. Data for the bub3 strain (AID 167); settings: S. cerevisiae bub3 mutant strain, stronger effect = higher value
# How it was run: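 Yeast carrying a defined mutation is treated with each compound, and growth is compared with that of vehicle-exposed cells to give inhibition.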
# [6] = NCI Yeast Anticancer Drug Screen. Data for the mlh1 rad18 strain (AID 175); settings: S. cerevisiae mlh1 rad18 strain growth inhibition, stronger effect = higher value
# How it was run: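 Test agents were incubated with a yeast strain of defined genotype (DNA damage repair defect). Inhibition of growth was derived by comparison with vehicle-exposed cultures.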
# [7] = at 5.0 µM (retest, dose inferred, filed as 0.5)
# [8] = at 50.0 µM (retest, dose inferred, filed as 5.0)
SMILES,"growth inhibition [1, 7]","growth inhibition [1, 8]",growth inhibition ([1]; at 50.0 µM),"growth inhibition [2, 7]","growth inhibition [2, 8]",growth inhibition ([2]; at 50.0 µM),"growth inhibition [3, 7]","growth inhibition [3, 8]",growth inhibition ([3]; at 50.0 µM),"growth inhibition [4, 7]","growth inhibition [4, 8]",growth inhibition ([4]; at 50.0 µM),"growth inhibition [5, 7]","growth inhibition [5, 8]",growth inhibition ([5]; at 50.0 µM),"growth inhibition [6, 7]","growth inhibition [6, 8]",growth inhibition ([6]; at 50.0 µM)
O=C(Nc1ccc(C(=O)c2ccccc2)cc1)Nc1ccc(Cl)c(Cl)c1,23%,96% (active),92.5% (active),9%,97% (active),95.2% (active),23%,97% (active),94.8% (active),30%,91% (active),94.5% (active),31%,98% (active),96.1% (active),38%,97% (active),94.7% (active)
O/N=C/c1cc(Cl)cc(Cl)c1O,96% (active),96% (active),97.7% (active),93% (active),89% (active),95.1% (active),53%,47%,98% (active),80% (active),94% (active),96.7% (active),85% (active),94% (active),73.5% (active),97% (active),95% (active),97.8% (active)
COC(=O)c1c(C)cccc1C(=O)c1ccc(C)cc1C,-14%,-4%,2.4%,-10%,-3%,-0.1%,-4%,9%,10.6%,-38%,-7%,2.75%,-2%,-16%,5.05%,-11%,21%,23.4%
C=C1C[C@@]2(OC)OCC[C@H]3C(C)=CCC(C1=O)[C@]32C(=O)OC (stereo not given in full),12%,96% (active),98.5% (active),15%,98% (active),92.7% (active),15%,98% (active),99.1% (active),6%,93% (active),96.8% (active),-5%,98% (active),98.7% (active),4%,97% (active),99% (active)
O=C(NNc1nc(-c2ccccc2)cs1)Nc1ccccc1,30%,54%,77.2% (active),19%,44%,90.1% (active),99% (active),98% (active),88.5% (active),98% (active),97% (active),23.6%,99% (active),97% (active),83.8% (active),48%,66%,75.1% (active)
CCCC(=O)Oc1ccc(-c2ccccc2Br)cc1,4%,67%,92.5% (active),3%,34%,82.5% (active),10%,44%,93.5% (active),4%,50%,89.2% (active),18%,74% (active),92.7% (active),2%,31%,88.1% (active)
CC(C)(C)C1=NC(=S)SC2=NC(=O)C3(NN21)c1ccccc1-c1ccccc13,6%,86% (active),90.9% (active),-6%,53%,74.3% (active),5%,78% (active),86.6% (active),-10%,45%,63%,-11%,72% (active),91% (active),6%,77% (active),94.9% (active)
CS(=O)(=O)c1nc(Cl)c(Cl)c(C#N)c1Cl,50%,99% (active),98.3% (active),76% (active),99% (active),98.9% (active),66%,99% (active),99.2% (active),23%,99% (active),84.5% (active),88% (active),99% (active),99.2% (active),85% (active),99% (active),99% (active)
COc1ccc(C2SCC(=O)N2c2nncs2)cc1 (stereo not given),-1%,5%,50.1%,-3%,1%,3.55%,-1%,3%,9.5%,2%,7%,-8.95%,4%,12%,21.7%,2%,5%,13.8%
CC(C)N=C1NS(=O)(=O)c2ccccc21,-2%,-1%,5.5%,-2%,0%,-3.75%,0%,-4%,-0.4%,0%,-2%,17.8%,-3%,-2%,21.4%,-5%,0%,2.6%
